Test results reported in the supplement of paper PMC3898565.
± gives the uncertainty stated by the source.
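Further: viable cell number estimated from Alamar Blue fluorescence read at 560/90, part of a single-dose primary screen of an FDA-approved drug library.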

What follows are compounds tested on U87 (assay: cell viability relative to vehicle control; higher = less growth inhibition (less active)). Details: 10 µM; 72 h.
In the case of C/C=C1\[C@H]2C=C(C)C[C@]1(N)c1ccc(=O)[nH]c1C2, the cell viability is reported as 106.5 ± 0.73%.
CN1CCC(=C2c3ccccc3CCc3sccc32)CC1 [Pizotyline] showed a cell viability of 94.7 ± 13%.
Work on CS(=O)(=O)c1ccc(-c2cc(Br)sc2-c2ccc(F)cc2)cc1 yielded a cell viability of 107.7 ± 0.82%.
COc1cccc2c1C(=O)c1c(O)c3c(c(O)c1C2=O)C[C@@](O)(C(=O)CO)C[C@@H]3O[C@H]1C[C@H](N)[C@H](O)[C@H](C)O1 was tested, and the cell viability was 23.5 ± 4%.
CCCc1nc2c(C)cc(-c3nc4ccccc4n3C)cc2n1Cc1ccc(-c2ccccc2C(=O)O)cc1 gave a cell viability of 98.3 ± 2.2%.
CC[C@]1(O)C[C@H]2CN(CCc3c([nH]c4ccccc34)[C@@](C(=O)OC)(c3cc4c(cc3OC)N(C=O)[C@H]3[C@@](O)(C(=O)OC)[C@H](OC(C)=O)[C@]5(CC)C=CCN6CC[C@]43[C@@H]65)C2)C1 gave a cell viability of 25.9 ± 3.1%.
CN1C2CCCC1CC(NC(=O)c1nn(C)c3ccccc13)C2 (centres undefined) showed a cell viability of 108 ± 0.83%.
CS(=O)(=O)c1ccc(C2=C(c3ccccc3)C(=O)OC2)cc1 gave a cell viability of 107.7 ± 0.87%.
Work on Nc1ccn([C@H]2CC[C@@H](CO)O2)c(=O)n1 yielded a cell viability of 100 ± 2.5%.
